NR2F2 inh – blocks human COUP-TFII nuclear receptor | 0.7% of 370,000 active | HEK293T NGFI-A luciferase reporter, luminescence | inhibition, % at 8.6 µM | P24468 | AID 686940;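 active means inhibition above a per-plate cutoff, mean inhibition of test wells between control levels plus 3 SD, cut at about 38% in these data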;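 further: cells cotransfected with COUP-TFII expression vector driving the NGFI-A reporter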
NCOA2 inhibitor – inhibits human steroid receptor coactivator 2; Q15596; HEK293 GAL4-SRC2 luciferase reporter, luminescence; inhibition, % at 9 µM; 0.17% of 370,000 active; AID 651957;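 active means inhibition above the mean inhibition of all tested compounds plus 3 SD, set per campaign, cut at about 52% in these data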
LRH-1 inv ag – inverse agonists of human LRH-1 (NR5A2) | O00482 | HEK293T StAR-luciferase reporter, LRH-1 transfected, 24 h | inhibition, % at 3.6 µM | 0.13% of 360,000 active | AID 602396;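 active means inhibition above the mean inhibition of all tested compounds plus 3 SD, cut at about 73% in these data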
GalR3 antag – human GalR3 antagonism. 0.44% of 360,000 active. O60755. AID 651719. HEK293 GalR3-CNG cAMP membrane potential fluorescence; galR3 body fused to GalR1 C-terminus. inhibition, % at 3 µM;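 active means inhibition above the screen-wide average plus 3 SD, cut at about 13% in these data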;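 further: forskolin and galanin both at EC90 stimulate the cells; cAMP rise reported by CNG channel membrane potential dye signal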
NCOA3 inh – human NCOA3 inhibition; 0.17% of 360,000 active; inhibition, % at 3.6 µM; Q9Y6Q9; HEK293 GAL4-SRC3 luciferase reporter, luminescence;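 active means inhibition above a per-campaign cutoff, the mean of all compounds plus 3 SD, cut at about 60% in these data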;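 further: higher means less SRC3-driven luciferase light from the GAL4 reporter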
NCOA1 inh – human NCOA1 inhibition. AID 588354. inhibition, % at 3.6 µM. 0.12% of 360,000 active. HEK293 GAL4-SRC1 luciferase reporter, luminescence;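 active means inhibition above the campaign mean plus 3 SD, with each screening campaign given its own cutoff, cut at about 60% in these data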
GalR3 antag conf – confirmation of human galanin receptor 3 antagonists; shares compounds with GalR3 antag; inhibition, % at 3 µM; 59% of 1,600 active; HEK293 GalR3 CNG cAMP biosensor, membrane potential fluorescence; galR3 fused to GalR1 carboxy tail; challenged with forskolin and galanin at EC90;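 active means inhibition above the primary screen's cutoff, the mean inhibition of all screened compounds plus 3 SD, cut at about 13% in these data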
HEK-CNG parental – counter-screen for GalR3 antagonists: nonspecific agonists in parental HEK-CNG cells; shares compounds with GalR3 antag; HEK293-CNG parental cells, cAMP membrane potential fluorescence; normalised: DMSO wells 0%, forskolin wells 100%; activation, % at 3 µM; 10% of 1,600 active; AID 652268; in the data active means activation above about 1.3%
Each line names hits and unclear results; the compound was inactive in the other large screens (follow-up assays come after a bar, where shown). The list is not random: actives were taken first. Their share in the collection is about 1.1%.

CCN(CC)S(=O)(=O)c1ccc(N2CCOCC2)c(NC(=O)COc2ccccc2)c1	none (no result: GalR3 antag) | GalR3 antag conf 12.9 | HEK-CNG parental inactive
COc1ccc(-c2cc(NC=O)c3ncc(-c4ccc(OC)c(OC)c4)n3c2)c(OC)c1	GalR3 antag 44 | GalR3 antag conf 25 | HEK-CNG parental inactive
COC(=O)Cc1nnn2c1[C@@H](C)[C@@H](c1ccccc1Br)OC[C@H](C)C2	none (no result: LRH-1 inv ag, NCOA3 inh, NCOA1 inh)
CCc1ccc(NC(=O)C2CCN(S(=O)(=O)c3ccc4c(c3)CC(C)N4C(C)=O)CC2)cc1 (stereo unspecified)	GalR3 antag 38.5 | GalR3 antag conf inactive | HEK-CNG parental inactive
O=C(Cc1ccccc1)NC1CCCc2c1cnn2-c1ccc(F)cc1F (stereo unspecified)	none (no result: NCOA2 inhibitor, LRH-1 inv ag, GalR3 antag, NCOA3 inh, NCOA1 inh)
CC(=O)n1cc(N(C(=O)CCl)c2ccccc2)c2ccccc21	none
O=C(O)c1cc(-c2ccccc2)nc2nc(N3CCCCC3)sc12	GalR3 antag 12.9 (no result: LRH-1 inv ag, NCOA3 inh, NCOA1 inh) | GalR3 antag conf inactive | HEK-CNG parental inactive
COc1ccc(C2c3c(-c4ccccc4O)n[nH]c3C(=O)N2Cc2ccco2)cc1OC (stereo unspecified)	none
COc1ccc(-c2cnc3c(NC=O)cc(-c4ccccc4)cn23)cc1OC	GalR3 antag 44 | GalR3 antag conf 15 | HEK-CNG parental inactive
CCOC(=O)CNC(=O)CNC(=O)c1ccc(OCC(C)C)cc1	GalR3 antag 86 | GalR3 antag conf inactive | HEK-CNG parental inactive
COc1cc2c(cc1OC)-c1cc(N3CCCCCC3)nc(=O)n1CC2	GalR3 antag 50.0 | GalR3 antag conf 14.1 | HEK-CNG parental inactive
Cc1cc(C)n(C(=O)COc2ccc(Cl)cc2Cl)n1	GalR3 antag 14 | GalR3 antag conf 16 | HEK-CNG parental inactive
CCOc1cc(/C=N/NC(=O)c2ccc(=O)n(C)c2)ccc1O	none
CC(C)C(=O)NC(c1cccc([N+](=O)[O-])c1)c1c(O)ccc2ccccc12 (stereo unspecified)	GalR3 antag 16 | GalR3 antag conf inactive | HEK-CNG parental inactive
COc1ccc(NC(=O)CN(C)CC(=O)Nc2ccc(C)c(S(=O)(=O)N3CCCCC3)c2)cc1	none
CN(Cc1ccco1)C(=O)[C@H](Cc1ccccc1)NC(=O)CC[C@H]1O[C@@H](n2ccc(=O)[nH]c2=O)[C@H](O)[C@@H]1O	none
O=C(NCc1cccnc1)C(=O)N/N=C/c1ccc([N+](=O)[O-])cc1	none
CCC(CO)Nc1cccc2c1S(=O)(=O)N(Cc1cn(Cc3ccc(F)cc3)nn1)Cc1ccccc1O2 (stereo unspecified)	none (no result: LRH-1 inv ag, GalR3 antag, NCOA3 inh, NCOA1 inh)
COc1ccc(OC)c2[nH]c(=O)c(CCNC(=O)COc3ccccc3)cc12	GalR3 antag 22.0 | GalR3 antag conf 19.9 | HEK-CNG parental inactive
CCC(C)[C@H](NS(=O)(=O)c1ccc(C)cc1)C(=O)N1CCC(C(=O)N[C@H](C(=O)O)c2ccccc2)CC1 (stereo partly specified)	GalR3 antag 30 | GalR3 antag conf inactive | HEK-CNG parental inactive
O=C(Nc1ccc2c(c1)OCCO2)NC1CCCCC1	none (no result: GalR3 antag) | GalR3 antag conf inactive | HEK-CNG parental inactive
O=C(NCCO)[C@H](Cc1ccccc1)NC1(C(=O)NCCc2c[nH]c3ccccc23)CCCCC1	none (no result: NCOA2 inhibitor, LRH-1 inv ag, GalR3 antag, NCOA3 inh, NCOA1 inh)
CCCOC(=O)CCCC[C@H]1SC[C@@H](NC(=O)OC)[C@H]1NC(=O)OC	GalR3 antag 14 | GalR3 antag conf inactive | HEK-CNG parental inactive
CC(C)C[C@H]1COc2cc(Br)ccc2S(=O)(=O)N1Cc1cn(Cc2ccco2)nn1	none (no result: LRH-1 inv ag, GalR3 antag, NCOA3 inh, NCOA1 inh)
CCCn1c2ccccc2c2nnc(SCc3[nH]c(=O)[nH]c3C(=O)CCCCC(=O)OCC)nc21	GalR3 antag 16.8 | GalR3 antag conf inactive | HEK-CNG parental inactive
CNC(=O)[C@@H]1CC=C[C@@H]2CCN(c3ccccc3)C(=O)[C@@H]21	none (no result: NCOA2 inhibitor, LRH-1 inv ag, GalR3 antag, NCOA3 inh, NCOA1 inh)
COC(=O)[C@]12C[C@H](CC(=O)N3CCSCC3)C(=O)N(Cc3cccc4ccccc34)C1=C[C@H](C1CCCC1)O[C@@H]2C	none (no result: LRH-1 inv ag, GalR3 antag, NCOA3 inh, NCOA1 inh)
CCOC(=O)N1c2ccccc2Sc2ccccc21	none
C(=C\c1ccccc1)/CSc1nnc(COc2ccccc2)n1Cc1ccco1	none (no result: LRH-1 inv ag, GalR3 antag, NCOA3 inh, NCOA1 inh)
CCOC(=O)[C@@]12CN(C(=O)OC(C)(C)C)CC=C1N(Cc1ccc(OC)cc1)C(=O)[C@H]2CC(=O)NCc1cccs1	none (no result: LRH-1 inv ag, GalR3 antag, NCOA3 inh, NCOA1 inh)
COc1cc(/C=N\n2nnnc2N)ccc1OCc1ccc(F)cc1	GalR3 antag 20.7 | GalR3 antag conf 24.9 | HEK-CNG parental inactive
CCN(CC(O)c1cccc(O)c1)C(=O)C12CC3CC(CC(C3)C1)C2 (stereo unspecified)	GalR3 antag 17 | GalR3 antag conf 57 | HEK-CNG parental 2.0
C[C@@H]1O[C@@H](n2c3ccc(Cl)cc3c3ccc4c5cc(Cl)ccc5[nH]c4c32)[C@H](O)[C@H](O)[C@H]1O	none (no result: LRH-1 inv ag, GalR3 antag, NCOA3 inh, NCOA1 inh)
C[C@@H]1OC(C2CCCCC2)N(C)[C@H]2C[C@H]3c4[nH]c5c(-c6ccccc6)cccc5c4CCN3C(=O)[C@@H]12 (stereo partly specified)	none (no result: LRH-1 inv ag, NCOA3 inh, NCOA1 inh)
COc1ccc(/C=C/C(=O)Nc2ccccc2)cc1S(=O)(=O)N1CCOCC1	none
COc1ccc(/C=N/NC(=O)c2c(C)n(C)c3ccc(OC)cc23)c(OC)c1	GalR3 antag 14 | GalR3 antag conf inactive | HEK-CNG parental inactive
CN(C)c1ncnc2c1ncn2C1OC(CO)C(O)C1O (stereo unspecified)	none
COCCN(CCOC)C(=O)[C@H](CCc1ccccc1)NC(=O)[C@H]1O[C@@H](n2cnc3c(N)ncnc32)[C@H](O)[C@@H]1O	none (no result: LRH-1 inv ag, NCOA3 inh, NCOA1 inh)
CC(C)N(c1cc(=O)nc2ccccn12)C(C)C	none (no result: LRH-1 inv ag, NCOA3 inh, NCOA1 inh)
O=C(Nc1ccccc1)C1CCCN(S(=O)(=O)c2ccc(-n3cnnn3)cc2)C1 (stereo unspecified)	none
O=C(CSC1=Nc2ccccc2C2CC=NN12)Nc1ccc2c(c1)OCO2 (stereo unspecified)	GalR3 antag 20.4 | GalR3 antag conf inactive | HEK-CNG parental inactive
CCCOc1cccc(C2C(C(=O)c3ccc(C)o3)=C(O)C(=O)N2c2nc(C)c(C(C)=O)s2)c1 (stereo unspecified)	GalR3 antag 27.8 | GalR3 antag conf 13.3 | HEK-CNG parental inactive
C/C=C/C(=O)Nc1cccc(C2=NOC3(C2)C[C@@H](C(N)=O)N(C(=O)c2cc([N+](=O)[O-])cc([N+](=O)[O-])c2C)C3)c1 (stereo partly specified)	GalR3 antag 13 | GalR3 antag conf inactive | HEK-CNG parental inactive
C[C@H]1COc2cccc(N3CCCC3)c2S(=O)(=O)N1	none (no result: LRH-1 inv ag, NCOA3 inh, NCOA1 inh)
COC1=C[C@H](C(=O)NCc2ccccn2)[C@@]2(C)Cc3ccccc3[C@H]2CC1=O	none (no result: LRH-1 inv ag, GalR3 antag, NCOA3 inh, NCOA1 inh)
FC(F)(F)c1cc(C(F)(F)F)c2ccc(N3CCN(c4ccc(Cl)cc4)CC3)nc2n1	none
CCOC(=O)c1sc(N2C(=O)C(O)=C(C(=O)c3ccc(C)o3)C2c2ccc(OC)c(OC)c2)nc1C (stereo unspecified)	GalR3 antag 34 | GalR3 antag conf 15 | HEK-CNG parental inactive
C[C@H]1COc2cc(Br)ccc2S(=O)(=O)N1Cc1cn(Cc2ccc(Br)cc2)nn1	none (no result: LRH-1 inv ag, GalR3 antag, NCOA3 inh, NCOA1 inh)
COc1ccc(/C=C2\SC(=N)N(c3ccc(F)cc3)C2=O)cc1OC	GalR3 antag 18 | GalR3 antag conf 17 | HEK-CNG parental inactive
COc1ccccc1-c1cc(NC=O)c2ncc(-c3ccc(S(C)(=O)=O)cc3)n2c1	GalR3 antag 14 | GalR3 antag conf 30 | HEK-CNG parental inactive
C=CCN1C[C@H](COC(=O)CSc2ccccc2)Oc2cccc(F)c2S1(=O)=O	none (no result: LRH-1 inv ag, NCOA3 inh, NCOA1 inh)
CCCOc1ccc(NC(=O)CC2C(=O)N(C)C(=S)N2Cc2cccs2)cc1 (stereo unspecified)	none
COc1ccc(/C=C/S(=O)(=O)NCc2ccc(F)cc2)c(CNC(=O)OC(C)(C)C)c1	none (no result: LRH-1 inv ag, GalR3 antag, NCOA3 inh, NCOA1 inh)
